The source of these data is ChEMBL document CHEMBL1157539, “Thousands of chemical starting points for antimalarial lead identification” (Nature, 2010).

This assay relates to HepG2. Briefly: GSK_TCMDC: Percent inhibition of human HepG2 cell line. Test compounds present at 10uM. Type of assay: functional.
With `O=C(Nc1ccc(Br)c(Cl)c1)c1cc([N+](=O)[O-])cc2cn[nH]c12`, the Inhibition is on record as 49%.

On to `CCC(C)NC(=O)CN1CN(c2ccccc2)C2(CCN(C(=O)c3ccc(C(C)(C)C)cc3)CC2)C1=O` (stereo not drawn), for which the Inhibition is 0%.

As for `C=CCC(CC=C)N1C(=O)C(c2ccccc2)(c2ccccc2)N=C1N.O=CO`, the Inhibition came out at 35%.

For orientation: Inhibition means the relative decrease from the control value, in per cent. A low value points to little suppression.
